Consider 73 compounds from article PMC13083723 (Patterns, 2026).

Molecules are shown by their SMILES. The whole screen tested about 5,400 compounds, of which about 190 (3.5%) showed an effect of 50% or more. The list comes from a sample in which strong results are over-represented; it also holds similar structures and randomly drawn compounds.

The subject of this assay is Vero-E6. The experiment in a line: primary screen, phospholipidosis by LipidTOX staining; higher = more effect of the substance. The following applies: 10 µM. The gist of the method: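 Drug-induced phospholipidosis detected with HCS LipidTOX Red reagent in Vero-E6 cells. Compounds tested at 10 μM, with amiodarone (10 μM) as positive control and DMSO (0.1 v/v %) as vehicle.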
Regarding `CC(=O)OCC1=C(C(=O)[O-])N2C(=O)[C@@H](NC(=O)CSc3ccncc3)[C@H]2SC1`, the result_ITMP is recorded as -1.36%.

As for `CC[C@H]1[C@@H](O)C2C3CC[C@H]([C@H](C)CCC(=O)O)[C@@]3(C)CCC2[C@@]2(C)CC[C@@H](O)C[C@@H]12` (stereo partly shown), the result_ITMP is given as -3.95%.

For `CN1C[C@@H]2CN(c3ccc(-c4ccccc4)nn3)C[C@@H]2C1`, the result_ITMP is given as -1.43%.

Take `O=C(O)c1ccc(CN2CCC(CN[C@@H]3C[C@H]3c3ccccc3)CC2)cc1`: the result_ITMP was -1.25%.

Regarding `C[C@]12CCC(=O)C=C1CC[C@@H]1[C@@H]2CC[C@@]2(C)[C@H]1CC[C@]2(C)O`, the result_ITMP was found to be 0.46%.

For `O=C(Nc1ccccc1)OCC(CN1CCCCC1)OC(=O)Nc1ccccc1` (stereo not shown), the result_ITMP worked out at 54.4%.

Consider `CCCn1c(=O)c2nc(C3CCCC3)[nH]c2n(CCC)c1=O`, for which the result_ITMP is on record as 9.14%.

As for `CC1(COc2ccc3c(c2)ncn3-c2ccc3cccc(N4CCC(N)CC4)c3n2)COC1`, the result_ITMP was 64.2%.

Regarding `c1ccc(CNc2nc(NCc3ccccc3)c3ccccc3n2)cc1`, the result_ITMP turned out to be 58.9%.

`OC[C@@H](O)[C@@H](O)CO`: the result_ITMP is -7.96%.

On to `O=C(O)[C@H]1CC[C@H](c2cc3cccnc3c(-c3cccc(F)c3)n2)CC1`, for which the result_ITMP is listed as -0.01%.

For the compound `CN/C(=N\C#N)NCCSCc1csc(N=C(N)N)n1`, the result_ITMP stood at 2.7%.

On to `CO[C@@H]1[C@@H](OC(N)=O)[C@@H](O)[C@H](Oc2ccc3c([O-])c(NC(=O)c4ccc(O)c(CC=C(C)C)c4)c(=O)oc3c2C)OC1(C)C`, for which the result_ITMP is -3.28%.

Turning to `CC1(C)C(/C=C/C=C/C=C/C=C2/N(CCCCS(=O)(=O)[O-])c3ccc4ccccc4c3C2(C)C)=[N+](CCCCS(=O)(=O)[O-])c2ccc3ccccc3c21`, the result_ITMP came out at -0.75%.

Turning to `O[C@H]1[C@H]2[C@H](O)CCCN2C[C@H]1O`, the result_ITMP turned out to be 0.57%.

With `Cc1nc2ccc(Oc3ccc(F)cc3)cc2c(=O)n1C[C@H]1CCCN(C(C)C)C1`, the result_ITMP was found to be 56.3%.

As for `CCC(C)CNCC(=O)N1CCc2sccc2C1COc1cccc(C)c1` (stereo not shown), the result_ITMP was determined as 57.8%.

For `c1ccc(Cn2c(N3CCNCC3)nc3ccccc32)cc1`, the result_ITMP is reported as 51.9%.

As for `C[C@H]1CC2C([C@@H](O)C[C@@]3(C)C2CC[C@]3(O)C(=O)COC(=O)CCC(=O)[O-])[C@@]2(C)C=CC(=O)C=C12` (stereo partly shown), the result_ITMP is listed as -6.49%.

For `CO[C@H]1C[C@H](O[C@H]2CC[C@@]3(C)[C@H](CC[C@@H]4[C@@H]3CC[C@]3(C)[C@@H](C5=CC(=O)OC5)[C@@H](OC(C)=O)C[C@]43O)C2)O[C@@H](C)[C@@H]1O`, the result_ITMP is recorded as -2.23%.

On to `CN(C)CCC=C1c2ccccc2CCc2ccccc21`, for which the result_ITMP is recorded as 39.7%.

Take `CN1C2CCC1CC(OC(c1ccccc1)c1ccc(Cl)cc1)C2` (stereo not shown): the result_ITMP is listed as 98.3%.

Regarding `O=C(Nc1ccccc1)Nc1ccc(-c2ccc(C(=O)[C@@H]3CCC[C@H]3C(=O)O)cc2)cc1` [R4A_0000400_001 / SPE_K81614372], the result_ITMP is given as -1.59%.

As for `Cc1ccc(OC[C@@H](O)[C@H](C)NC(C)C)c2c1CCC2` (racemic), the result_ITMP is 10.4%.

`C=CC(=O)N1CCCC(n2nc(-c3ccc(Oc4ccccc4)cc3)c3c(N)ncnc32)C1` (stereo not shown): the result_ITMP was determined as -4.8%.

Turning to `NCCCCCC(O)(P(=O)([O-])O)P(=O)(O)O`, the result_ITMP amounted to -0.14%.

For `O=C(N[C@H](Cc1ccccc1)C(=O)O)c1sc2cc(F)ccc2c1Cl`, the result_ITMP is recorded as -1.39%.

`CCS(=O)(=O)N1CCN(c2ccc(Nc3ncc(C(N)=O)c(NC4CC4)n3)cc2)CC1`: the result_ITMP is reported as 1.28%.

As to `CN1CCCC(CN2c3ccccc3Sc3ccccc32)C1` (stereo not shown), the result_ITMP is reported as 42.2%.

In the case of `c1cc(Nc2cc(C3CC3)n[nH]2)nc(Nc2ccc3nc[nH]c3c2)n1`, the result_ITMP was -1.4%.

`CCCCCCCCC(=O)N[C@H](CN1CCCC1)[C@H](O)c1ccc2c(c1)OCCO2`: the result_ITMP is on record as 63.4%.

Regarding `CCOC(=O)c1cc2ccc(O)cc2oc1=O`, the result_ITMP is on record as -3.11%.

For `CC1(C)C[C@@H]1C(=O)N/C(=C\CCCCSC[C@H](N)C(=O)[O-])C(=O)O`, the result_ITMP was found to be -1.62%.

As for `Cc1c(-c2ccc(-c3ccccc3F)cc2)nc2ccc(F)cc2c1C(=O)[O-]`, the result_ITMP is 5.08%.

Take `COc1ccc(CNCc2cccc3ccccc23)cc1`: the result_ITMP is recorded as 11.4%.

In the case of `COc1ccc(Cl)c(Nc2ncnc3cc(OCC4CCN(C)CC4)c(OC)cc23)c1`, the result_ITMP came out at 9.6%.

On to `CCN(CC)CCOc1ccc2c(c1)C(=O)c1cc(OCCN(CC)CC)ccc1-2`, for which the result_ITMP was 57.2%.

On to `C/C(=C\CNc1ncnc2nc[nH]c12)CO`, for which the result_ITMP came out at -1.84%.

As to `O=C(O)c1cc(Oc2ccc([N+](=O)[O-])cc2)cc(Oc2ccc([N+](=O)[O-])cc2)c1`, the result_ITMP is recorded as -1.17%.

`COc1cc(N2CCC(N)CC2)ccc1Nc1ncc(Cl)c(-c2c[nH]c3ccccc23)n1`: the result_ITMP is on record as 15.8%.

With `CCN(CC)CCOC(=O)C(c1ccccc1)c1ccccc1`, the result_ITMP was 3.73%.

On to `C[C@]12CC[C@H](O)C[C@H]1CC[C@@H]1[C@@H]2CC[C@]2(C)[C@@H](c3ccc(=O)oc3)C[C@H]3O[C@]132`, for which the result_ITMP was -2.23%.

Take `CN(C)CC/C=C1/c2ccccc2COc2ccccc21`: the result_ITMP is on record as 41.1%.

`O=C1CN(/N=C/c2ccc(-c3ccc([N+](=O)[O-])cc3)o2)C(=O)[N-]1`: the result_ITMP was -3.77%.

On to `O=C(Nc1ccc2c(O)cc(S(=O)(=O)[O-])cc2c1)Nc1ccc2c(O)cc(S(=O)(=O)[O-])cc2c1`, for which the result_ITMP is on record as -7.47%.

In the case of `Cn1nccc1Nc1nccc(-c2ccn([C@H](CO)c3ccc(Cl)c(F)c3)c(=O)c2)n1` [R4A_0003897_001 / SPE_K86309810], the result_ITMP is given as -3.82%.

Turning to `O=S(=O)([O-])c1cc(I)c(O)c2ncccc12`, the result_ITMP turned out to be -9.09%.

Turning to `OCCNCCCOc1cccc(Cl)c1Cl`, the result_ITMP is listed as 55.4%.

With `OC(CNc1ccccc1)Cn1c2ccc(Br)cc2c2cc(Br)ccc21` (stereo not shown), the result_ITMP is listed as -2.55%.

Take `CCN(CCO)CCCOc1ccc2c(Nc3cc(CC(=O)Nc4cccc(F)c4)n[nH]3)ncnc2c1`: the result_ITMP was -2.36%.

In the case of `C[C@H](NC(=O)CCc1nc2ccccc2c(=O)[nH]1)c1ccccc1` [R4A_0003503_001 / SPE_A63444178], the result_ITMP is recorded as 0.66%.

In the case of `Cc1ncc(COP(=O)([O-])O)c(CN(CCN(CC(=O)[O-])Cc2c(COP(=O)(O)O)cnc(C)c2[O-])CC(=O)[O-])c1[O-].[Mn+2]`, the result_ITMP is recorded as -10.5%.

As for `O=S(=O)([O-])Oc1ccc(C(c2ccc(OS(=O)(=O)[O-])cc2)c2ccccn2)cc1`, the result_ITMP is on record as -7.14%.

Turning to `C[C@]12CCC(=O)C=C1CC[C@@H]1[C@@H]2CC[C@@]2(C)[C@H]1CC[C@]2(O)C(=O)CO`, the result_ITMP was -5.73%.

As to `Cc1cc(Nc2cc(CN3CCOCC3)c3nc(C)c(Cc4ccc(Cl)cc4F)n3n2)[nH]n1`, the result_ITMP is listed as 13%.

With `O=C(/C=C/c1c(C(=O)[O-])[nH]c2cc(Cl)cc(Cl)c12)Nc1ccccc1`, the result_ITMP is 0.43%.

On to `CN(C)CCCN1c2ccccc2CCc2ccc(Cl)cc21`, for which the result_ITMP is given as 47.3%.

`CCCC[N+]1(C)[C@@H]2C[C@@H](OC(=O)[C@H](CO)c3ccccc3)C[C@H]1[C@@H]1O[C@@H]12` (stereo partly shown): the result_ITMP is given as -5.86%.

As to `CN1CCN(c2ccc(Nc3ncc4cc(C#N)c(=O)n(C5CCCC5)c4n3)cc2)CC1`, the result_ITMP was -0.88%.

With `CC(=O)c1ccc2c(c1)N(CCCN(C)C)c1ccccc1S2`, the result_ITMP is 42.6%.

For `O=c1ccc2[nH]cc(C3=CCNCC3)c2[nH]1`, the result_ITMP is given as -1.73%.

Regarding `CC(=O)C1=C(O)[C@]2(C)C(=CC1=O)Oc1c(C(C)=O)c(O)c(C)c(O)c12`, the result_ITMP was -3.21%.

For the compound `CC1(C)S[C@@H]2[C@H](NC(=O)[C@H](NC(=O)N3CCN(S(C)(=O)=O)C3=O)c3ccccc3)C(=O)N2[C@H]1C(=O)[O-]`, the result_ITMP is -2.91%.

Turning to `COC(=O)C1=C(C)NC(C)=C(C(=O)NCCCN2CCC(c3ccccc3)(c3ccccc3)CC2)C1c1ccc([N+](=O)[O-])cc1` (stereo not shown), the result_ITMP came out at 60.6%.

Consider `COc1ccc2c(c1)c(C1=C(c3c[nH]c4ccccc34)C(=O)NC1=O)cn2CCCN(C)C`, for which the result_ITMP is 120%.

Regarding `C[C@H](CCC(=O)NCCS(=O)(=O)O)[C@H]1CC[C@H]2[C@@H]3[C@H](O)C[C@@H]4C[C@H](O)CC[C@]4(C)[C@H]3C[C@H](O)[C@]12C`, the result_ITMP is -2.23%.

On to `C=C(c1ccccc1OCc1cccc(Cl)c1)n1ccnc1`, for which the result_ITMP was 2.27%.

As to `CC[C@@H]1C(=O)N(C)c2cnc(Nc3ccc(C(=O)NC4CCN(C)CC4)cc3OC)nc2N1C1CCCC1`, the result_ITMP was 66.8%.

`CN(C)CCC=C1c2ccccc2C=Cc2ccccc21`: the result_ITMP was found to be 71.1%.

With `Cn1cnc2nc(O)nc(O)c21`, the result_ITMP is listed as 0.82%.

Turning to `CC[C@H](C)[C@H](NC(=O)[C@H](CCC(=O)O)NC(=O)[C@H](CCC(=O)O)NC(=O)[C@H](Cc1ccccc1)NC(=O)[C@H](CC(=O)O)NC(=O)CNC(=O)[C@H](CC(N)=O)NC(=O)CNC(=O)CNC(=O)CNC(=O)CNC(=O)[C@@H]1CCCN1C(=O)[C@H](CCCNC(=N)N)NC(=O)[C@@H]1CCCN1C(=O)[C@H](N)Cc1ccccc1)C(=O)N1CCC[C@H]1C(=O)N[C@@H](CCC(=O)O)C(=O)N[C@@H](CCC(=O)O)C(=O)N[C@@H](Cc1ccc(O)cc1)C(=O)N[C@@H](CC(C)C)C(=O)O`, the result_ITMP is reported as 0.65%.

As to `C[C@]12CCC(=O)C=C1C=CC1C2CC[C@@]2(C)C1CC[C@@]2(O)CCC(=O)[O-]` (stereo partly shown), the result_ITMP is recorded as -3.36%.

Consider `O=C(N[C@H]1CN2CCC1CC2)c1cnc2ccsc2c1O`, for which the result_ITMP is reported as -2.55%.
